# Data from PubChem BioAssay (NCI).
# The panel holds about 79,000 compounds, 15% with a hit somewhere; the sample as a whole holds those more often. A number with no mark means an inactive call. Calls of active or inactive are those of the source. Rule as the data show it: active = growth inhibition above about 70%; inactive = the rest.
# Assay: NCI Yeast Anticancer Drug Screen. Data for the mec2-1 strain (AID 157)
# Settings: S. cerevisiae mec2-1 strain, at 50.0 µM, active compounds read high
# Procedure, shortened: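 Yeast mec2-1 mutant treated with compound. Readout: growth inhibition vs vehicle controls.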
row,Compound,growth inhibition
1,S=C(Nc1cc(Cl)cc(Cl)c1)SCc1ccccc1,99.5% (active)
2,CCCOc1cc(C(=O)OCCN(CC)CC)cc(OCCC)c1OCCC,15.8%
3,C=C1C(=O)[C@@]23CC[C@H]4[C@@](C)(CCC[C@@]4(C)C(=O)OC)[C@@H]2CC[C@]1(O)C3,94.4% (active)
4,CCCSc1ncnc2nc(C)[nH]c12,-14.5%
5,O=C1C=CC(=O)N1CCCCCCN1C(=O)C=CC1=O,99.3% (active)
6,CCOC(=O)c1[nH]c2c([N+](=O)[O-])cccc2c1[N+](=O)[O-],98% (active)
7,CSC(=S)/C(=C/Nc1ncccn1)c1ccccc1,93.5% (active)
8,N#CNc1nc(N)c(-c2ccc(Cl)cc2)c(C(=O)Nc2ccc(Cl)c(Cl)c2)n1,14%
9,COc1ccc2c(c1)c(=O)c1c(NCCN(C)C)ccc3nnn2c31,14.4%
10,CCC[CH2][Sn]([S][Sn]([CH2]CCC)([c]1ccccc1)[c]1ccccc1)([c]1ccccc1)[c]1ccccc1,99.5% (active)
11,CCC1=CCC2C(=O)c3cc4ccccc4cc3C(=O)C2C1 (stereo unspecified),96.2% (active)
12,Cc1ccccc1NC(=O)C1C(=O)N(c2ccccc2C)C(=O)/C1=N/O (stereo unspecified),2.95%
13,CCCCc1[nH]ccc2c(C)c3nc4ccccc4c3cc12,91.2% (active)
14,O=C(O)C(Br)C(Br)C(=O)Nc1ccc(Cl)c(Cl)c1 (stereo unspecified),98.1% (active)
15,Cc1cc(C)c2c(c1)sc1nncn12,97.8% (active)
16,CC(=O)C(C=O)C(C)=O.CC(=O)CC(C)=O.CC(=O)CC(C)=O.[Ru],97.9% (active)
